Laboratory results reported in the supplement of paper PMC7411054.
Structures can show the parent of a compound that is named as a salt.

How the values were obtained:
Assay in all cases: phenotypically active (imaging signature differs from DMSO and reproducible) at any of 0.3-9 uM (binary (1 = active, 0 = inactive)); higher = active
Settings in all cases: treatment time: 24 h
[1] = test system: A549-ACTB-RAB5A
Summary of the method: (§1)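 Four wells per concentration (0.3, 1, 3 or 9 µM) were treated for 24 h in each of fifteen gene-edited reporter lines from A549, HepG2 and WPMY1 cells, then imaged live. After normalising live-cell features to solvent control wells, deviation was defined as ≥3 of 4 wells lying past the 95th percentile of control Euclidean distances. Reproducibility was defined as a median replicate Pearson correlation above the 95th percentile of non-replicates. Both had to hold for phenotypic activity.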

[2] = test system: A549-CANX-COX4
Summary of the method: as §1

[3] = test system: A549-GM130-SQSTM1
Summary of the method: as §1

[4] = test system: A549-TP53BP1-CLTA
Summary of the method: as §1

[5] = test system: A549-TUBA1B-RELA
Summary of the method: as §1

[6] = test system: HepG2-ACTB-RAB5A
Summary of the method: as §1

[7] = test system: HepG2-CANX-COX4
Summary of the method: as §1

[8] = test system: HepG2-GM130-SQSTM1
Summary of the method: as §1

[9] = test system: HepG2-TP53BP1-CLTA
Summary of the method: as §1

[10] = test system: HepG2-TUBA1B-RELA
Summary of the method: as §1

[11] = test system: WPMY1-ACTB-RAB5A
Summary of the method: as §1

[12] = test system: WPMY1-CANX-COX4
Summary of the method: as §1

[13] = test system: WPMY1-GM130-SQSTM1
Summary of the method: as §1

[14] = test system: WPMY1-TP53BP1-CLTA
Summary of the method: as §1

[15] = test system: WPMY1-TUBA1B-RELA
Summary of the method: as §1

Measured: phenotypically active

CC(C)[C@H]1CC[C@H](C(=O)N[C@H](Cc2ccccc2)C(=O)O)CC1 [nateglinide]
inactive: [1] 0 | [2] 0 | [3] 0 | [4] 0 | [5] 0 | [6] 0 | [7] 0 | [8] 0 | [9] 0 | [10] 0 | [11] 0 | [12] 0 | [13] 0 | [14] 0 | [15] 0

CC(=O)c1ccc(S(=O)(=O)NC(=O)NC2CCCCC2)cc1 [acetohexamide]
inactive: [1] 0 | [2] 0 | [3] 0 | [4] 0 | [5] 0 | [6] 0 | [7] 0 | [8] 0 | [9] 0 | [10] 0 | [11] 0 | [12] 0 | [13] 0 | [14] 0 | [15] 0

CCN(CC)CC(=O)Nc1c(C)cccc1C [lidocaine]
inactive: [1] 0 | [2] 0 | [3] 0 | [4] 0 | [5] 0 | [6] 0 | [7] 0 | [8] 0 | [9] 0 | [10] 0 | [11] 0 | [12] 0 | [13] 0 | [14] 0 | [15] 0

NCC[C@H](O)C(=O)N[C@H]1C[C@@H](N)[C@H](O[C@H]2O[C@H](CN)[C@@H](O)[C@H](O)[C@H]2O)[C@@H](O)[C@@H]1O[C@H]1O[C@H](CO)[C@@H](O)[C@H](N)[C@H]1O [Amikacin hydrate]
inactive: [1] 0 | [2] 0 | [3] 0 | [4] 0 | [5] 0 | [6] 0 | [7] 0 | [8] 0 | [9] 0 | [10] 0 | [11] 0 | [12] 0 | [13] 0 | [14] 0 | [15] 0

CC(C)(C)NC[C@H](O)COc1nsnc1N1CCOCC1 [timolol]
inactive: [1] 0 | [2] 0 | [3] 0 | [4] 0 | [5] 0 | [6] 0 | [7] 0 | [8] 0 | [9] 0 | [10] 0 | [11] 0 | [12] 0 | [13] 0 | [14] 0 | [15] 0

CC(C)C1=CC2=CCC3[C@](C)(CCC[C@]3(C)C(=O)O)C2CC1 (stereo not given in full) [Abietic Acid]
inactive: [1] 0 | [2] 0 | [3] 0 | [4] 0 | [5] 0 | [6] 0 | [7] 0 | [8] 0 | [9] 0 | [10] 0 | [11] 0 | [12] 0 | [13] 0 | [14] 0 | [15] 0

CNC(=O)COC(=O)NCCC1CCN(c2cccc(C)n2)CC1
inactive: [1] 0 | [2] 0 | [3] 0 | [4] 0 | [5] 0 | [6] 0 | [7] 0 | [8] 0 | [9] 0 | [10] 0 | [11] 0 | [12] 0 | [13] 0 | [14] 0 | [15] 0

Cc1cnc(C(=O)NCCc2ccc(S(=O)(=O)NC(=O)NC3CCCCC3)cc2)cn1 [glipizide]
inactive: [1] 0 | [2] 0 | [3] 0 | [4] 0 | [5] 0 | [6] 0 | [7] 0 | [8] 0 | [9] 0 | [10] 0 | [11] 0 | [12] 0 | [13] 0 | [14] 0 | [15] 0

O=c1ncccn1[C@@H]1O[C@H](CO)[C@@H](O)[C@H]1O [Zebularine]
inactive: [1] 0 | [2] 0 | [3] 0 | [4] 0 | [5] 0 | [6] 0 | [7] 0 | [8] 0 | [9] 0 | [10] 0 | [11] 0 | [12] 0 | [13] 0 | [14] 0 | [15] 0

Cc1[nH]c2ccccc2c1CCNC(=O)c1ccccc1F
inactive: [1] 0 | [2] 0 | [3] 0 | [4] 0 | [5] 0 | [6] 0 | [7] 0 | [8] 0 | [9] 0 | [10] 0 | [11] 0 | [12] 0 | [13] 0 | [14] 0 | [15] 0

CC(C)NCC(O)c1ccc(NS(C)(=O)=O)cc1 (stereo not given) [sotalol]
inactive: [1] 0 | [2] 0 | [3] 0 | [4] 0 | [5] 0 | [6] 0 | [7] 0 | [8] 0 | [9] 0 | [10] 0 | [11] 0 | [12] 0 | [13] 0 | [14] 0 | [15] 0

Cn1cccc1/C=C1\C(=O)NC(=O)c2ccccc21
inactive: [1] 0 | [2] 0 | [3] 0 | [4] 0 | [5] 0 | [6] 0 | [7] 0 | [8] 0 | [9] 0 | [10] 0 | [11] 0 | [12] 0 | [13] 0 | [14] 0 | [15] 0

COc1ccc([C@H]2CNC(=O)C2)cc1OC1CCCC1 [(S)-(+)-Rolipram]
inactive: [1] 0 | [2] 0 | [3] 0 | [4] 0 | [5] 0 | [6] 0 | [7] 0 | [8] 0 | [9] 0 | [10] 0 | [11] 0 | [12] 0 | [13] 0 | [14] 0 | [15] 0

CC(C(=O)Nc1cccc(/N=C/c2c(O)ccc3ccccc23)c1)c1ccccc1 (stereo not given) [Salermide]
inactive: [1] 0 | [2] 0 | [3] 0 | [4] 0 | [5] 0 | [6] 0 | [7] 0 | [8] 0 | [9] 0 | [10] 0 | [11] 0 | [12] 0 | [13] 0 | [14] 0 | [15] 0

C[C@H](N[C@@H](CCc1ccccc1)C(=O)O)C(=O)N1CCC[C@H]1C(=O)O [enalaprilat]
inactive: [1] 0 | [2] 0 | [3] 0 | [4] 0 | [5] 0 | [6] 0 | [7] 0 | [8] 0 | [9] 0 | [10] 0 | [11] 0 | [12] 0 | [13] 0 | [14] 0 | [15] 0

CN([C@H]1c2cc(OCCCC(F)(F)F)ccc2OC(C)(C)[C@@H]1O)S(C)(=O)=O
inactive: [1] 0 | [2] 0 | [3] 0 | [4] 0 | [5] 0 | [6] 0 | [7] 0 | [8] 0 | [9] 0 | [10] 0 | [11] 0 | [12] 0 | [13] 0 | [14] 0 | [15] 0

NC(=O)N1c2ccccc2C=Cc2ccccc21 [carbamazepine]
inactive: [1] 0 | [2] 0 | [3] 0 | [4] 0 | [5] 0 | [6] 0 | [7] 0 | [8] 0 | [9] 0 | [10] 0 | [11] 0 | [12] 0 | [13] 0 | [14] 0 | [15] 0

C#C[C@]1(O)CC[C@H]2[C@@H]3CCC4=CCCC[C@@H]4[C@H]3C(=C)C[C@@]21CC [desogestrel]
inactive: [1] 0 | [2] 0 | [3] 0 | [4] 0 | [5] 0 | [6] 0 | [7] 0 | [8] 0 | [9] 0 | [10] 0 | [11] 0 | [12] 0 | [13] 0 | [14] 0 | [15] 0

C[C@@H]1O[C@@H](O[C@H]2C(=O)c3c(O)cc(O)cc3O[C@@H]2c2ccc(O)c(O)c2)[C@H](O)[C@H](O)[C@H]1O [Astilbin]
inactive: [1] 0 | [2] 0 | [3] 0 | [4] 0 | [5] 0 | [6] 0 | [7] 0 | [8] 0 | [9] 0 | [10] 0 | [11] 0 | [12] 0 | [13] 0 | [14] 0 | [15] 0

COc1ccc([C@@H]2CC(=O)c3c(O)cc(O[C@@H]4O[C@H](CO[C@@H]5O[C@@H](C)[C@H](O)[C@@H](O)[C@H]5O)[C@@H](O)[C@H](O)[C@H]4O)cc3O2)cc1O [Hesperidin]
inactive: [1] 0 | [2] 0 | [3] 0 | [4] 0 | [5] 0 | [6] 0 | [7] 0 | [8] 0 | [9] 0 | [10] 0 | [11] 0 | [12] 0 | [13] 0 | [14] 0 | [15] 0

C[N+]1(C)[C@@H]2C[C@@H](OC(=O)C(O)(c3cccs3)c3cccs3)C[C@H]1[C@@H]1O[C@@H]12 [Tiotropium bromide]
inactive: [1] 0 | [2] 0 | [3] 0 | [4] 0 | [5] 0 | [6] 0 | [7] 0 | [8] 0 | [9] 0 | [10] 0 | [11] 0 | [12] 0 | [13] 0 | [14] 0 | [15] 0

O=C(c1cccc(Br)c1)N1CCC(N2CCCC2)CC1 [UNC 926 hydrochloride]
inactive: [1] 0 | [2] 0 | [3] 0 | [4] 0 | [5] 0 | [6] 0 | [7] 0 | [8] 0 | [9] 0 | [10] 0 | [11] 0 | [12] 0 | [13] 0 | [14] 0 | [15] 0

Cc1cc(C)nc(SCC(=O)Nc2ncc(Cc3cccc4ccccc34)s2)n1
inactive: [1] 0 | [2] 0 | [3] 0 | [4] 0 | [5] 0 | [6] 0 | [7] 0 | [8] 0 | [9] 0 | [10] 0 | [11] 0 | [12] 0 | [13] 0 | [14] 0 | [15] 0
